From the supplement of paper PMC6522484
± gives the standard deviation of the averaged measurements.

Key:
DLD1 [1] = experiment: cell viability (CellTiter-Glo) relative to plate median (fraction of plate median); higher = more viable cells; conditions: 5 µM; treatment time 24 h; reporter: 7TFP
Procedure, shortened: (§1)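 Colorectal cancer cells stably transduced with lentiviral TCF/Wnt firefly luciferase reporters were seeded in 384-well plates and dosed 24 h later with library compounds at a final 5 µM for 24 h. Firefly luciferase or CellTiterGlo luminescence was then read on a Tecan F500 from parallel plates. Signals were normalised per well to the plate median without log transformation, additively in webcellHTS2, and averaged over two independent replicates.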

HCT116 = experiment: as above; conditions: 5 µM; treatment time 24 h; reporter: TCF4/Wnt
Procedure, shortened: as §1

SW480 [2] = experiment: as above; conditions: 5 µM; treatment time 24 h; reporter: 7TFP
Procedure, shortened: as §1

DLD1 [3] = experiment: TCF/Wnt firefly luciferase reporter signal relative to plate median (fraction of plate median); higher = higher Wnt reporter signal; conditions: 5 µM; treatment time 24 h; reporter: 7TFP
Procedure, shortened: as §1

SW480 [4] = experiment: as above; conditions: 5 µM; treatment time 24 h; reporter: 7TFP
Procedure, shortened: as §1

| Compound | cell viability (DLD1 [1]) | cell viability (HCT116) | cell viability (SW480 [2]) | TCF/Wnt firefly luciferase reporter signal (DLD1 [3]) | TCF/Wnt firefly luciferase reporter signal (SW480 [4]) |
| --- | --- | --- | --- | --- | --- |
| COC1=CC(=O)c2c(O)c3c(c(O)c2C1=O)OC1(Oc2c(cc4cc(C)oc(=O)c4c2O)C2OC21)C3O (stereo not given) [Griseorhodin A] | 1.09 ± 0.11 | 1.01 ± 0.04 | 1.05 ± 0.021 | 0.925 ± 0.057 | 1.01 ± 0.014 |
| N=C(N)NS(=O)(=O)c1ccc(N)cc1 | 0.943 ± 0.044 | 0.892 ± 0.057 | 0.981 ± 0.027 | 0.962 ± 0.033 | 0.986 ± 0.048 |
| CSc1ccc2c(c1)N(CCC1CCCCN1C)c1ccccc1S2 (stereo not given) | 1.01 ± 0.048 | 1.02 ± 0.076 | 1.115 ± 0.0071 | 0.928 ± 0.039 | 0.895 ± 0.1 |
| CC(=O)c1c(O)cc(O)cc1O | 1.02 ± 0.035 | 1.03 ± 0.035 | 1.04 ± 0.068 | 1.08 ± 0.042 | 0.938 ± 0.033 |
| Cc1ccccc1C(OCCN(C)C)c1ccccc1 (stereo not given) | 1.07 ± 0.13 | 0.894 ± 0.15 | 1.01 ± 0.039 | 1.085 ± 0.0071 | 1.12 ± 0.085 |
| O=C1O[C@H](CO)[C@@H](O)[C@H](O)[C@H]1O | 1.005 ± 0.0071 | 1.035 ± 0.0071 | 1.085 ± 0.0071 | 0.949 ± 0.051 | 0.945 ± 0.13 |
